Legend:
Assay in all cases: DAPPL (digital affinity profiling via proximity ligation, sequencing); 10 mM Tris-HCl pH 7.5, 50 mM NaCl, 1 mM DTT, 4% glycerol, room temperature, 30 min; GST-TFs on glutathione beads, 16-mer random dsDNA library, 0.1% formaldehyde crosslink after washing; high values mean tight binding
Conditions in all cases: protein: recombinant; tags: N-terminal GST; dsDNA, one strand shown
ELK1 = target: T1, ELK1 (Homo sapiens, UniProt P19419 1-428)
T1 sequence: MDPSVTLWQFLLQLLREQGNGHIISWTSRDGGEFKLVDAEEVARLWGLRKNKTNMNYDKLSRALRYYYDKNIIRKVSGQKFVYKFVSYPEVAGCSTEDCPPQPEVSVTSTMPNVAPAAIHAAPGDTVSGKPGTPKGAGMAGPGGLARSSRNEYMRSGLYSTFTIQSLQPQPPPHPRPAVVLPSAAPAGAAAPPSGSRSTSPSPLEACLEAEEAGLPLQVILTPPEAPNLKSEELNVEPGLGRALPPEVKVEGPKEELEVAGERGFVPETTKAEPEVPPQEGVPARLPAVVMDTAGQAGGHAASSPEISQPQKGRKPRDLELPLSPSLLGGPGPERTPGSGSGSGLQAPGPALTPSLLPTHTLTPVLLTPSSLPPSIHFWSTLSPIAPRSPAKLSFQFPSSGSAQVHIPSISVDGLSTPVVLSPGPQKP
Outline: (§1)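 Pools were built from human transcription factors expressed in yeast as GST fusions, captured on glutathione beads and DNA-barcoded, along with a tag-only sample. Incubation with 200 nmole of a 16-mer random double-stranded DNA library lasted 30 min at room temperature in Tris/NaCl/DTT/glycerol buffer, and was followed by washing, 0.1% formaldehyde crosslinking, proximity ligation, PCR amplification and Illumina NextSeq500 sequencing. Binding signal is the quotient of each hexamer's read frequency for a factor and its frequency for the tag-only sample.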

ERG = target: T2, ERG (Homo sapiens, UniProt P11308 1-479)
T2 sequence: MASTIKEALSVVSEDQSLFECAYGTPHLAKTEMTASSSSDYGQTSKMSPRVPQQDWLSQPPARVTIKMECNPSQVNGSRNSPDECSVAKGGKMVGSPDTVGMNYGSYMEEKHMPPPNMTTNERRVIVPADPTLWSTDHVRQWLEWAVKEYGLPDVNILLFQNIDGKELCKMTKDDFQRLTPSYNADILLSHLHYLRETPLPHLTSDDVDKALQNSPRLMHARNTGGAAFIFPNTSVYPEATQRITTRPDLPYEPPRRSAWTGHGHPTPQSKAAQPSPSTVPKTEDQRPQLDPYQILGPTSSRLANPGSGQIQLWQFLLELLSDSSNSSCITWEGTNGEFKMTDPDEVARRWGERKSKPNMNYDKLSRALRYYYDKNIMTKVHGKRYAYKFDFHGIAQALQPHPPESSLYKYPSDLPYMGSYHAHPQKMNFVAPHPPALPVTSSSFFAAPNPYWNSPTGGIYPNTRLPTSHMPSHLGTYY
Outline: as §1

ELF1 = ELF1 (Homo sapiens, UniProt P32519 1-619)
ELF1, sequence (P32519 whole entry): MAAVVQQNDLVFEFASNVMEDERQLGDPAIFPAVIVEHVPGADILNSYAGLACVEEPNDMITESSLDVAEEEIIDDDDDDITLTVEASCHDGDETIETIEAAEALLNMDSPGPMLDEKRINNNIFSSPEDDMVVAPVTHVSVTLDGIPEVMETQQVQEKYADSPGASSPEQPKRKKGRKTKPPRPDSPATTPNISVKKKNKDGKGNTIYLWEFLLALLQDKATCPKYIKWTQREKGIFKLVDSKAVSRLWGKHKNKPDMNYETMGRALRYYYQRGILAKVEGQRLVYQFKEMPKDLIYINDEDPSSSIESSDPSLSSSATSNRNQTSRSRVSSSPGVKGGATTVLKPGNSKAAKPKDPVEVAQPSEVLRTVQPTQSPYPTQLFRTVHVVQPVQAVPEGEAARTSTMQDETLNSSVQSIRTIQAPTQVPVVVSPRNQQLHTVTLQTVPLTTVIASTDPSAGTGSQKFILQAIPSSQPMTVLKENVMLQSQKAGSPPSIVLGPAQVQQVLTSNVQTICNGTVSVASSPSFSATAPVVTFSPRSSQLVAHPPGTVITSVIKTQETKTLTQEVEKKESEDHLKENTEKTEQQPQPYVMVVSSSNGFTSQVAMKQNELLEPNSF
Outline: as §1

EHF = target: T3, EHF (Homo sapiens, UniProt Q9NZC4 1-300)
T3 sequence: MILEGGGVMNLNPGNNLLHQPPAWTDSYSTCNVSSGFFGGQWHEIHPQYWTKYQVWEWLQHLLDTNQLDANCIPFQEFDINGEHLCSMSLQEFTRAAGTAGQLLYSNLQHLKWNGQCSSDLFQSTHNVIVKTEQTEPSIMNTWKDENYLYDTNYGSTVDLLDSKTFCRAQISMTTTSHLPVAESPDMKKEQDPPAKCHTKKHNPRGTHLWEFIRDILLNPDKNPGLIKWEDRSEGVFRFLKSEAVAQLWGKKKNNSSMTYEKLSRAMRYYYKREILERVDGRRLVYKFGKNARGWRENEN
Outline: as §1

SPIB = SPIB (Homo sapiens, UniProt Q01892 1-262)
SPIB, sequence (Q01892 whole entry): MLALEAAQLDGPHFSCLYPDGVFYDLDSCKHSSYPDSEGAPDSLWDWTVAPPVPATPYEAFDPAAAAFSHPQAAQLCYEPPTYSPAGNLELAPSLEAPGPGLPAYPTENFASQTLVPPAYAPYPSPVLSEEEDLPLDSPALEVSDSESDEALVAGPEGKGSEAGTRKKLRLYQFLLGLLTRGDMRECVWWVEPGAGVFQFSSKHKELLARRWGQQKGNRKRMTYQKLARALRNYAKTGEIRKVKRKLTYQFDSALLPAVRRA
Outline: as §1

FEV = target: T4, FEV (Homo sapiens, UniProt Q99581 1-238)
T4 sequence: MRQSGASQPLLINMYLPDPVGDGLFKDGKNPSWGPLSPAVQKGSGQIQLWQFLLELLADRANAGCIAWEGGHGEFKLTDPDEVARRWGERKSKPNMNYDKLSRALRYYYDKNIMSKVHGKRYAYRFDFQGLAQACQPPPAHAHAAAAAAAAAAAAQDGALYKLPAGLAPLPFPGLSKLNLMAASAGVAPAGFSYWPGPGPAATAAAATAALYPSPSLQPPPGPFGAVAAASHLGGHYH
Outline: as §1

ETV5 = ETV5 (Homo sapiens, UniProt P41161 1-510)
ETV5, sequence (P41161 whole entry): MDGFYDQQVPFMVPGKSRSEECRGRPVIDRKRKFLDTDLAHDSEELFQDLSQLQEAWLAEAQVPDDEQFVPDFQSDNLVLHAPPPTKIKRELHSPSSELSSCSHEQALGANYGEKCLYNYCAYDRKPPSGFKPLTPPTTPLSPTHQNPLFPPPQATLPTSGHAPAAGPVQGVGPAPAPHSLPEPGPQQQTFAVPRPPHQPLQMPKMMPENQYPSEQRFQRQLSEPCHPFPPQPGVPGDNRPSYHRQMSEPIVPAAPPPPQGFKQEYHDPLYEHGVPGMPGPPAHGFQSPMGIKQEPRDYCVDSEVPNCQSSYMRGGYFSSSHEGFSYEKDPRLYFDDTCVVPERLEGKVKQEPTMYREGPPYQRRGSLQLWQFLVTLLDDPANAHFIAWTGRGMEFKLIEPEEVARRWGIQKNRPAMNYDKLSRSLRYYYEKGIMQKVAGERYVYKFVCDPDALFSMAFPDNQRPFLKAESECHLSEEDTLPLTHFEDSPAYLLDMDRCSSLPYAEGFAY
Outline: as §1

ELF4 = ELF4 (Homo sapiens, UniProt Q99607 1-663)
ELF4, sequence (Q99607 whole entry): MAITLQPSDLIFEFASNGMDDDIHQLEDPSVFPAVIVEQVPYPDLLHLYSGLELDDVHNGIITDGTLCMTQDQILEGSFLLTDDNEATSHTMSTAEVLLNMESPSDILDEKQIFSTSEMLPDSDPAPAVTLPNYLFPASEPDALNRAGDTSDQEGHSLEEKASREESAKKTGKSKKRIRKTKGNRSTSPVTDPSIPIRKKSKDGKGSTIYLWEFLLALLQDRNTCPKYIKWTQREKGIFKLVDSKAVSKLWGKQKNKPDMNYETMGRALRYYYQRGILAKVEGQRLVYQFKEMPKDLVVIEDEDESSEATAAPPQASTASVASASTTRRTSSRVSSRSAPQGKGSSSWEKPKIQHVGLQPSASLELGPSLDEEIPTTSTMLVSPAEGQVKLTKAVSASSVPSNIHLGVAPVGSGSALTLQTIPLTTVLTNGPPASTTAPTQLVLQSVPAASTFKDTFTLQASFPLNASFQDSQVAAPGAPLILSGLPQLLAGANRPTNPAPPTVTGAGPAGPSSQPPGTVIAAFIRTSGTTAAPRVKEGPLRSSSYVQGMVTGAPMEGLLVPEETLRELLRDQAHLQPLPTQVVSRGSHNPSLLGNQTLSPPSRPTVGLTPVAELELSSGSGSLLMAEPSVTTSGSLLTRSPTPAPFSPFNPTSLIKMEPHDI
Outline: as §1

ELK4 = target: T5, ELK4 (Homo sapiens, UniProt P28324-2 1-405)
T5 sequence: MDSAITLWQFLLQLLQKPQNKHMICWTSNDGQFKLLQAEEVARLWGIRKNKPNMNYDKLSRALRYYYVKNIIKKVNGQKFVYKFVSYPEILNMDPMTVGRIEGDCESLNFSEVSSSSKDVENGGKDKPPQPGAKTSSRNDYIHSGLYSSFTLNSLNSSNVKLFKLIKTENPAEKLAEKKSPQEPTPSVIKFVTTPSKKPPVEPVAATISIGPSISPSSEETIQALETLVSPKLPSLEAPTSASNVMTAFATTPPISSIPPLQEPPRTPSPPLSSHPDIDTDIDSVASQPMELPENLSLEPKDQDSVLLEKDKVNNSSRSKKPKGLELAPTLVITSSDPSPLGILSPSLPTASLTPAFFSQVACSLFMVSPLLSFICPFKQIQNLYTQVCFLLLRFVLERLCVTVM
Outline: as §1

ETV2 = target: T6, ETV2 (Homo sapiens, UniProt O00321 1-342)
T6 sequence: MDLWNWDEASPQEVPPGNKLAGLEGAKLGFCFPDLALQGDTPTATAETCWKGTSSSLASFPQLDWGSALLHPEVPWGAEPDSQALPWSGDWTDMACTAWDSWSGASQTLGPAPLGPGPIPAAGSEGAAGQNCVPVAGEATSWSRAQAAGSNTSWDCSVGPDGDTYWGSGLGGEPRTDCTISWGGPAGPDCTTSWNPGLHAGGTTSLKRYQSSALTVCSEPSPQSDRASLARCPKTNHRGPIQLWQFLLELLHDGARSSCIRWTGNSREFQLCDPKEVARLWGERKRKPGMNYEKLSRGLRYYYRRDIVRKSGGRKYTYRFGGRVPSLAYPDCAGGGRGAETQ
Outline: as §1

ELF3 = target: T7, ELF3 (Homo sapiens, UniProt P78545 1-371)
T7 sequence: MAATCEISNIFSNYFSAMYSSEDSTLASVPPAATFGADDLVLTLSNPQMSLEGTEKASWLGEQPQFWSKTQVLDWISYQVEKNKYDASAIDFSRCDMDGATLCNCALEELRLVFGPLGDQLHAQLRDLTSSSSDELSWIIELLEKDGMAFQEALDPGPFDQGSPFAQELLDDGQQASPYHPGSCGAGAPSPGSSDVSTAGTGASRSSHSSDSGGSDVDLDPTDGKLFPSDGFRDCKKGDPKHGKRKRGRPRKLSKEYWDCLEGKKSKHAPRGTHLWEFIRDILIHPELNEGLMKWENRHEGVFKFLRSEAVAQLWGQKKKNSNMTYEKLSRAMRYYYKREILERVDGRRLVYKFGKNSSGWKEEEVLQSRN
Outline: as §1

ETV1 = ETV1 (Homo sapiens, UniProt P50549 1-477)
ETV1, sequence (P50549 whole entry): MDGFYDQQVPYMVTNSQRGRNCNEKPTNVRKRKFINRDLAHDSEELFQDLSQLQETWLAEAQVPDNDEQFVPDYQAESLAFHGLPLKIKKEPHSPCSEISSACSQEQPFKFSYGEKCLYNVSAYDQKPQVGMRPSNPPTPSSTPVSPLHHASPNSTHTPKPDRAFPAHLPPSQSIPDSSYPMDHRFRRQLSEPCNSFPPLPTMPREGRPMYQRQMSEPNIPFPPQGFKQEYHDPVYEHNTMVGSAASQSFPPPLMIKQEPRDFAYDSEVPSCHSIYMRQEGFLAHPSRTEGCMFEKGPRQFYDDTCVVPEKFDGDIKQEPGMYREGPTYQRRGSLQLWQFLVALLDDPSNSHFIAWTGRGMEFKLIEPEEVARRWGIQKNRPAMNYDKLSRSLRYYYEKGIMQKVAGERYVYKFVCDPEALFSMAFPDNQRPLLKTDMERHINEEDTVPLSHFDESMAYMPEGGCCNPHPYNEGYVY
Outline: as §1

ERF = target: T8, ERF (Homo sapiens, UniProt P50548 1-548)
T8 sequence: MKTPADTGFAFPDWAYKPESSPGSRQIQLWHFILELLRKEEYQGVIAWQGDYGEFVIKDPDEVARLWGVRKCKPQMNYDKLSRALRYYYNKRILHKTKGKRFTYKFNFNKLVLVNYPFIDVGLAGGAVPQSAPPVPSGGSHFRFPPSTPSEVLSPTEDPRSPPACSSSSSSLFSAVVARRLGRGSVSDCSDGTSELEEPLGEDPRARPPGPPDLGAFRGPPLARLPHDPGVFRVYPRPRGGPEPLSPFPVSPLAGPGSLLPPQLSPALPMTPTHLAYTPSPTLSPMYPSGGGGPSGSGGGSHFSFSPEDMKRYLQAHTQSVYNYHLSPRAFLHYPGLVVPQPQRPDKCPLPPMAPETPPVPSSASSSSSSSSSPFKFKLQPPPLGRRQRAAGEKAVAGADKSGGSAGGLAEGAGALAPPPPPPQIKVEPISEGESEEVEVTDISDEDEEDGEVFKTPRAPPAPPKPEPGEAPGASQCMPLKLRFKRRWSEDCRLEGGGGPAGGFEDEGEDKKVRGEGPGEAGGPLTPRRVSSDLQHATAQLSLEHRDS
Outline: as §1

ETV3L = target: T9, ETV3L (Homo sapiens, UniProt Q6ZN32 1-361)
T9 sequence: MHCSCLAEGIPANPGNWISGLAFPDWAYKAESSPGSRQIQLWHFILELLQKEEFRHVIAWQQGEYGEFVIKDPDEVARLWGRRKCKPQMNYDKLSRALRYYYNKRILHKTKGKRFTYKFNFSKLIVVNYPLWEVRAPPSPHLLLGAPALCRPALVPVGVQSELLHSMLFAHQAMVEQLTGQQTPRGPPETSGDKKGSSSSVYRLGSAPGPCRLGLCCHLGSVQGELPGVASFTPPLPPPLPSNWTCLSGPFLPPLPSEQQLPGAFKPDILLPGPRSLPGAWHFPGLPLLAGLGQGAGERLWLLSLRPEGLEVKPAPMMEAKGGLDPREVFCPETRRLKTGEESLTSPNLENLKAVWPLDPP
Outline: as §1

ETS2 = target: T10, ETS2 (Homo sapiens, UniProt P15036 1-469)
T10 sequence: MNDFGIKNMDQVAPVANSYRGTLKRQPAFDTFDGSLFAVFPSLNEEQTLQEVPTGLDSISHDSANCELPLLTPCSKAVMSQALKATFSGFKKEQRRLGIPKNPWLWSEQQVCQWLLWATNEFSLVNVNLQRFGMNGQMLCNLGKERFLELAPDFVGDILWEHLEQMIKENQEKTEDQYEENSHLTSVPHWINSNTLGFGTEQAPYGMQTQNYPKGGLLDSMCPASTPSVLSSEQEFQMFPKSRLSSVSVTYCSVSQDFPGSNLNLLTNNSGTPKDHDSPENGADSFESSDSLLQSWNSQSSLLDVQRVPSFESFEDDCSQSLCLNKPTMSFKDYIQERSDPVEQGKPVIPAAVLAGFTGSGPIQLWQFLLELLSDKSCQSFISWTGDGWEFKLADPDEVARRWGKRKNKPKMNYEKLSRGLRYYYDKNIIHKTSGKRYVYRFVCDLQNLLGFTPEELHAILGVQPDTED
Outline: as §1

SPDEF = target: T11, SPDEF (Homo sapiens, UniProt O95238 1-335)
T11 sequence: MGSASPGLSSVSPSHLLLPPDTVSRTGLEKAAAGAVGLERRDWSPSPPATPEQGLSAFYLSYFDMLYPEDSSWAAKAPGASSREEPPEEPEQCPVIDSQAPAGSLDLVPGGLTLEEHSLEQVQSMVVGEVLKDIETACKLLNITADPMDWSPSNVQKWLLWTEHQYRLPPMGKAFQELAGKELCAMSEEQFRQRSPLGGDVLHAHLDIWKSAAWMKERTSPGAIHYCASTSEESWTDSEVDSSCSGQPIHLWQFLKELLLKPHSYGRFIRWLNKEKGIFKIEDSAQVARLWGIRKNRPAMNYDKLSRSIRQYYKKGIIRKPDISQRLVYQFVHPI
Outline: as §1

ETV3 = target: T12, ETV3 (Homo sapiens, UniProt P41162-2 1-143)
T12 sequence: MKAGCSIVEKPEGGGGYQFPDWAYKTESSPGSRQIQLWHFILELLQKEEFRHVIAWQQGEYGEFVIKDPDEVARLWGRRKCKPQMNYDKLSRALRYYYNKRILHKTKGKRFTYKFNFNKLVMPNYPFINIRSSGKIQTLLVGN
Outline: as §1

ETV6 = ETV6 (Homo sapiens, UniProt P41212 1-452)
ETV6, sequence (P41212 whole entry): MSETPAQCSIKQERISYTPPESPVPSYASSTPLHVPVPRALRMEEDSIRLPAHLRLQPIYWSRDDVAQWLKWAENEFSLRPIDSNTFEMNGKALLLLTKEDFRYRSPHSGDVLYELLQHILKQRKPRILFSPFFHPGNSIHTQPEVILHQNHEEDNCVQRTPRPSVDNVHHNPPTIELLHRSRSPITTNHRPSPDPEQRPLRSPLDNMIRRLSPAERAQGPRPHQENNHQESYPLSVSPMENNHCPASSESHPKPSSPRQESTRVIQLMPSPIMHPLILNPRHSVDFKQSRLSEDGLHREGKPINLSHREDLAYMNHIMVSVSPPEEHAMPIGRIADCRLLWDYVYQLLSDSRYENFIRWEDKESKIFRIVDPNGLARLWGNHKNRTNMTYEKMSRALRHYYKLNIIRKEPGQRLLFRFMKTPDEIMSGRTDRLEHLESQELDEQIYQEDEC
Outline: as §1

For CAAGTT, the binding signal (ELK1) was 1.06 fold enrichment (6-mer frequency, TF over GST control), the binding signal (ERG) was 1.08 fold enrichment (6-mer frequency, TF over GST control) and the binding signal (ELF1) was 1.06 fold enrichment (6-mer frequency, TF over GST control). For the same sequence, the binding signal (EHF) was 1.02 fold enrichment (6-mer frequency, TF over GST control), the binding signal (SPIB) was 1.1 fold enrichment (6-mer frequency, TF over GST control) and the binding signal (FEV) was 1.02 fold enrichment (6-mer frequency, TF over GST control). For the same sequence, the binding signal (ETV5) was 1.08 fold enrichment (6-mer frequency, TF over GST control), the binding signal (ELF4) was 1.09 fold enrichment (6-mer frequency, TF over GST control) and the binding signal (ELK4) was 1.08 fold enrichment (6-mer frequency, TF over GST control). The binding signal (ETV2) was 1.03 fold enrichment (6-mer frequency, TF over GST control), the binding signal (ELF3) was 1.06 fold enrichment (6-mer frequency, TF over GST control) and the binding signal (ETV1) was 1.05 fold enrichment (6-mer frequency, TF over GST control). The binding signal (ERF) was 1.2 fold enrichment (6-mer frequency, TF over GST control), the binding signal (ETV3L) was 1.1 fold enrichment (6-mer frequency, TF over GST control) and the binding signal (ETS2) was 1.13 fold enrichment (6-mer frequency, TF over GST control). The binding signal (SPDEF) was 1.02 fold enrichment (6-mer frequency, TF over GST control), the binding signal (ETV3) was 1.16 fold enrichment (6-mer frequency, TF over GST control) and the binding signal (ETV6) was 1.09 fold enrichment (6-mer frequency, TF over GST control).

Reference: paper PMC7862700, “An all-to-all approach to the identification of sequence-specific readers for epigenetic DNA modifications on cytosine”
